According to PubChem BioAssay (EPA / NIEHS):
Results filed as inconclusive are left out. Some compounds were tested as several samples or in several runs, with calls that do not always agree. Calls of active or inactive are those of the source. The calls were made as follows, unless noted: active = hit-call score of the fitted dose curve at least 0.9, where 1 is the maximum; inactive = score below 0.9.

How the values were obtained:
[1] = molecular target: Nucleoli Translocation, AR (gene 367) (UniProt P10275); experiment: UPITT_HCI_U2OS_AR_TIF2_Nucleoli_Agonist: University of Pittsburgh U2OS Androgen Receptor-Transcriptional Intermediary Factor 2 (AR-TIF2) Agonism High Content Imaging Assay for Nucleoli Translocation (AID 2283998; active = hit-call score of the fitted dose curve at least 0.9, where 1 is the maximum)
Method in brief: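 Red-tagged human androgen receptor co-expressed with GFP-tagged TIF2 serves as the binding reporter. Primary testing used 20 uM final (0.2% DMSO); follow-up dose response covered 0.195 to 50 uM final (0.5% DMSO).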

[2] = molecular target: Ratio of Nucleoli Translocation and Cytoplasm, AR (gene 367) (UniProt P10275); experiment: UPITT_HCI_U2OS_AR_TIF2_Nucleoli_Cytoplasm_Ratio_Agonist: University of Pittsburgh U2OS Androgen Receptor-Transcriptional Intermediary Factor 2 (AR-TIF2) Agonism High Content Imaging Assay for Ratio of Nucleoli Translocation and Cytoplasm (AID 2284000; active = hit-call score of the fitted dose curve at least 0.9, where 1 is the maximum;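 also: hits raise the red nucleolar to cytoplasm ratio above vehicle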)
Method in brief: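 Read-out first: nucleolar-to-cytoplasm ratio of red (AR-RFP) signal, quantified by high-content imaging in U2OS cells co-expressing TIF2-GFP. Activity is scored as signal increase over DMSO. Single-point screening used 20 uM final (0.2% DMSO).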

[3] = molecular target: Nucleoli Translocation, AR (gene 367) (UniProt P10275); experiment: UPITT_HCI_U2OS_AR_TIF2_Nucleoli_Antagonist: University of Pittsburgh U2OS Androgen Receptor-Transcriptional Intermediary Factor 2 (AR-TIF2) Antagonism High Content Imaging Assay for Nucleoli Translocation (AID 2283997; active = hit-call score of the fitted dose curve at least 0.9, where 1 is the maximum)
Method in brief: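 Measured quantity was AR-RFP fluorescence localized to nucleoli in engineered U2OS cells also bearing TIF2-GFP, acquired on automated high-content imagers. Primary testing used 20 uM compound; actives were confirmed in triplicate wells.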

DIO1 (gene 1733) = experiment: CCTE_GLTED_hDIO1: CCTE's human Deiodinase 1 (DIO1) Inhibition Assay, Great Lakes Toxicology and Ecology Division (GLTED) Lab (AID 2283987; active = hit-call score of the fitted dose curve at least 0.9, where 1 is the maximum;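 also: isolated human DIO1 enzyme in a cell-free setup rather than cells; enzyme activity read as free iodide liberated from substrate via Sandell-Kolthoff colorimetry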)
Method in brief: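 Cell-free hDIO1 assay, triplicate plates. Absorbance of the Sandell-Kolthoff reaction reports enzyme-liberated iodide; iodinated chemicals or nitrite, iron and thiocyanate may interfere.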

[4] = CCTE_Simmons_MITO_basal_resp_rate: CCTE's HepG2 Seahorse XF Respirometric Screening Assay at Basal Respiratory State, Simmons Lab (AID 2284001); settings: actives raise or lower the signal
Method in brief: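 HepG2 respirometry; 7-pt titration 125 nM–100 uM final; kinetic OCR at 6 min intervals for 72 min; n=3 biological, technical singles; DMSO baseline, gain or loss fit; fenpyroximate (decrease) and 2,4-DNP (increase) controls.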

[5] = CCTE_Simmons_MITO_max_resp_rate: CCTE's HepG2 Seahorse XF Respirometric Screening Assay at Maximal Respiratory State [uncoupled], Simmons Lab (AID 2284002); settings: actives raise or lower the signal
Method in brief: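 Maximal respiration in HepG2 cells is recorded as OCR by Seahorse XF following FCCP injection. Compounds span 125 nM–100 uM final; activity is called in either direction against DMSO.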

[6] = CCTE_Simmons_MITO_inhib_resp_rate: CCTE's HepG2 Seahorse XF Respirometric Screening Assay at Inhibited Respiratory State [full ETC block], Simmons Lab (AID 2284006); settings: actives raise or lower the signal
Method in brief: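 Compound injected onto HepG2 cells (125 nM–100 uM final, 7 points); FCCP then rotenone/antimycin A added. Oxygen consumption read every 6 min (3 min mix, 3 min measure) for 72 min. Inhibited-state OCR fitted against DMSO.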

[7] = CCTE_Harrill_HTTr_Viability_DMEM_6hr: (Pilot) CCTE's 6-hour Cell Viability Assessment for the High-Throughput Transcriptomics (HTTr) Platform, in MCF-7 cells cultured in DMEM + 10% fetal bovine serum, Harrill Lab (AID 2283973)
Method in brief: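 MCF-7 cells in DMEM + 10% FBS, eight-point dilution series, 6 h exposure. Membrane integrity by propidium iodide exclusion with high-content imaging; bidirectional fit versus DMSO.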

[8] = CCTE_Harrill_HTTr_Viability_DMEM_12hr: (Pilot) CCTE's 12-hour Cell Viability Assessment for the High-Throughput Transcriptomics (HTTr) Platform, in MCF-7 cells cultured in DMEM + 10% fetal bovine serum, Harrill Lab (AID 2283974)
Method in brief: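 MCF-7 cells in DMEM + 10% FBS exposed 12 h to an eight-point dilution series; membrane integrity scored by propidium iodide exclusion with high-content imaging, bidirectional fitting versus DMSO.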

[9] = CCTE_Harrill_HTTr_Viability_DMEM_24hr: (Pilot) CCTE's 24-hour Cell Viability Assessment for the High-Throughput Transcriptomics (HTTr) Platform, in MCF-7 cells cultured in DMEM + 10% fetal bovine serum, Harrill Lab (AID 2283975)
Method in brief: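 MCF-7 cells in DMEM with 10% FBS exposed for 24 hours to an eight-point dilution series. Membrane integrity by propidium iodide exclusion with high content imaging; bidirectional fit against DMSO.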

[10] = CCTE_Harrill_HTTr_Viability_PRF_DMEM_6hr: (Pilot) CCTE's 6-hour Cell Viability Assessment for the High-Throughput Transcriptomics (HTTr) Platform, in MCF-7 cells cultured phenol red-free DMEM + 10% charcoal-stripped fetal bovine serum, Harrill Lab (AID 2283976)
Method in brief: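 MCF-7 cells in phenol red-free DMEM with 10% charcoal-stripped FBS exposed 6 hours to an eight-point dilution series. Propidium iodide exclusion imaged; curves fitted bidirectionally against DMSO.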

[11] = CCTE_Harrill_HTTr_Viability_PRF_DMEM_12hr: (Pilot) CCTE's 12-hour Cell Viability Assessment for the High-Throughput Transcriptomics (HTTr) Platform, in MCF-7 cells cultured in phenol red-free DMEM + 10% charcoal-stripped fetal bovine serum, Harrill Lab (AID 2283977)
Method in brief: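 MCF-7 cells in phenol red-free DMEM with 10% charcoal-stripped FBS exposed 12 hours to an eight-point dilution series. Viability assessed by high-content imaging of propidium iodide exclusion; bidirectional fit versus DMSO.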

[12] = CCTE_Harrill_HTTr_Viability_PRF_DMEM_24hr: (Pilot) CCTE's 24-hour Cell Viability Assessment for the High-Throughput Transcriptomics (HTTr) Platform, in MCF-7 cells cultured in phenol red-free DMEM + 10% charcoal-stripped fetal bovine serum, Harrill Lab (AID 2283980)
Method in brief: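 MCF-7 cells in phenol red-free DMEM with 10% charcoal-stripped FBS, eight-point dilution series, 24 h exposure. Membrane integrity by propidium iodide exclusion with high content imaging; bidirectional fit vs DMSO.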

[13] = CCTE_Harrill_HTTr_Apoptosis_DMEM_6hr: (Pilot) CCTE's 6-hour Apoptosis Assessment for the High-Throughput Transcriptomics (HTTr) Platform, in MCF-7 cells cultured in DMEM + 10% fetal bovine serum, Harrill Lab (AID 2283981)
Method in brief: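 Caspase-3/7 activation read by high content imaging with CellEvent Caspase 3/7 Green in MCF-7 cells (DMEM + 10% FBS), 6 h after dosing; eight-point dilution series. Bidirectional fitting relative to DMSO baseline.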

[14] = CCTE_Harrill_HTTr_Apoptosis_DMEM_12hr: (Pilot) CCTE's 12-hour Apoptosis Assessment for the High-Throughput Transcriptomics (HTTr) Platform, in MCF-7 cells cultured in DMEM + 10% fetal bovine serum, Harrill Lab (AID 2283982)
Method in brief: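 MCF-7 cells in DMEM + 10% FBS, exposed 12 h to an eight-point dilution series; caspase-3/7 activation imaged with CellEvent Green. Bidirectional fit versus DMSO.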

[15] = CCTE_Harrill_HTTr_Apoptosis_DMEM_24hr: (Pilot) CCTE's 24-hour Apoptosis Assessment for the High-Throughput Transcriptomics (HTTr) Platform, in MCF-7 cells cultured in DMEM + 10% fetal bovine serum, Harrill Lab (AID 2283983)
Method in brief: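 MCF-7 cells in DMEM + 10% FBS, eight-point dilution series, 24 h exposure. Caspase-3/7 activation imaged by high-content imaging with CellEvent Caspase 3/7 Green. Bidirectional curve fitting against DMSO baseline.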

[16] = CCTE_Harrill_HTTr_Apoptosis_PRF_DMEM_6hr: (Pilot) CCTE's 6-hour Apoptosis Assessment for the High-Throughput Transcriptomics (HTTr) Platform, in MCF-7 cells cultured phenol red-free DMEM + 10% charcoal-stripped fetal bovine serum, Harrill Lab (AID 2283984)
Method in brief: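 MCF-7 cells in phenol red-free DMEM + 10% charcoal-stripped FBS, eight-point dilution series, 6 h exposure. Caspase-3/7 activation imaged by high-content imaging with CellEvent Caspase 3/7 Green; bidirectional fit versus DMSO baseline.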

[17] = CCTE_Harrill_HTTr_Apoptosis_PRF_DMEM_12hr: (Pilot) CCTE's 12-hour Apoptosis Assessment for the High-Throughput Transcriptomics (HTTr) Platform, in MCF-7 cells cultured in phenol red-free DMEM + 10% charcoal-stripped fetal bovine serum, Harrill Lab (AID 2283985)
Method in brief: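 MCF-7 cells in phenol red-free DMEM with 10% charcoal-stripped FBS, eight-point dilution series, 12 h exposure. Caspase-3/7 activation imaged by high content imaging with CellEvent Green reagent; bidirectional fit vs DMSO.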

[18] = CCTE_Harrill_HTTr_Apoptosis_PRF_DMEM_24hr: (Pilot) CCTE's 24-hour Apoptosis Assessment for the High-Throughput Transcriptomics (HTTr) Platform, in MCF-7 cells cultured in phenol red-free DMEM + 10% charcoal-stripped fetal bovine serum, Harrill Lab (AID 2283986)
Method in brief: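 MCF-7 cells in phenol red-free DMEM with 10% charcoal-stripped FBS, exposed 24 h across an eight-point dilution series. Caspase-3/7 activation imaged with CellEvent Green by high content imaging; bidirectional fitting against DMSO.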

Measured: AC50

Ratio of Nucleoli Translocation and Cytoplasm, AR (gene 367), sequence (P10275 whole entry, looked up): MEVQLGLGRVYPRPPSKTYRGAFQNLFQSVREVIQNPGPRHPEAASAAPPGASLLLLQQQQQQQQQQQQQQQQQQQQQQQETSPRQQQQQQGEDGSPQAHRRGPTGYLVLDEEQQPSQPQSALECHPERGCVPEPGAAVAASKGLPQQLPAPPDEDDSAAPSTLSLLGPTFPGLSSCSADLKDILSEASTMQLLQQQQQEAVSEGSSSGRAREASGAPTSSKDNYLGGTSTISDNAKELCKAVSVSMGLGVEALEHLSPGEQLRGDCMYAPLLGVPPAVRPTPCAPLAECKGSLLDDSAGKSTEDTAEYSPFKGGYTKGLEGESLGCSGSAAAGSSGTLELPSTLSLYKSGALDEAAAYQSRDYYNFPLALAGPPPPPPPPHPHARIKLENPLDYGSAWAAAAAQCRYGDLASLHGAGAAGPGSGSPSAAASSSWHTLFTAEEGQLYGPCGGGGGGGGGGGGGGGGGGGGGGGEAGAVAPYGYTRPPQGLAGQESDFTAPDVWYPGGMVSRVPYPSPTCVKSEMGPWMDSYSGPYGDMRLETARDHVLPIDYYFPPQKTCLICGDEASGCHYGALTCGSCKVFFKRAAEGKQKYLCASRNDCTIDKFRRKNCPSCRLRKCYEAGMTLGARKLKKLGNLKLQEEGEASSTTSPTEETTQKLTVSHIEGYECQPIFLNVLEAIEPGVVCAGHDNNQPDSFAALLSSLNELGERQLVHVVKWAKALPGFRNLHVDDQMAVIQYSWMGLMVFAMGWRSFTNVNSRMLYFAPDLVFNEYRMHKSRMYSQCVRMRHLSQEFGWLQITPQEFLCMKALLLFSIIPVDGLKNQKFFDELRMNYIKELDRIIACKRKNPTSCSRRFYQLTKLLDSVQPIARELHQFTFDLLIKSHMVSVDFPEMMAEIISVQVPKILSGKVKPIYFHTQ
Nucleoli Translocation, AR (gene 367), sequence (P10275 whole entry, looked up): as above

Cc1cc(Cl)ccc1OCC(=O)O
inactive: [1] | [2]

CCOC(=O)CC(SP(=S)(OC)OC)C(=O)OCC (stereo not given)
inactive: [2]
active: [3] 50 µM

CCCN(CCC)c1c([N+](=O)[O-])cc(S(N)(=O)=O)cc1[N+](=O)[O-]
active: DIO1 (gene 1733) 166 µM [middle of 7 runs] | [4] 30.7 µM | [5] 34 µM
inactive: [4] | [5] | [6]

C#CCOS(=O)OC1CCCCC1Oc1ccc(C(C)(C)C)cc1 (stereo not given)
inactive: [6]
active: [4] 15.5 µM | [5] 11.3 µM

C=CC1(C)OC(=O)N(c2cc(Cl)cc(Cl)c2)C1=O (stereo not given)
inactive: [7] | [8] | [9] | [10] | [11] | [12] | [13] | [14] | [15] | [16] | [17] | [18]
